Test results reported in PubChem BioAssay (EPA / NIEHS).
Results filed as inconclusive are left out. Calls of active or inactive are those of the source. How the source made its calls, unless noted: active means hit-call score of the fitted dose curve at least 0.9, where 1 is the maximum; inconclusive means response in the unintended direction; inactive means score below 0.9.

Columns and labels:
[1] = CLD_ACTIN_48hr: CellzDirect (CLD) Gene Expression Assay for Baseline Control (Actin) at 48 hours (AID 2283702)
How it was run: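 Primary human hepatocytes (two donor preparations) dosed daily for two days with ToxCast chemicals at multiple concentrations versus 0.2% DMSO vehicle; harvested at 48 h. Actin mRNA measured as a background control by quantitative nuclease protection assay with chemiluminescence.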

[2] = read-out: Broad substrate specificity ATP-binding cassette transporter ABCG2 (Homo sapiens) (UniProt Q9UNQ0); experiment: CLD_ABCG2_48hr: CellzDirect (CLD) Gene Expression Assay for ABC Transporter (ABCG2) at 48 hours (AID 2283704);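 on AC50: potency for induction of ABCG2 mRNA above the DMSO baseline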
How it was run: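 Primary human hepatocytes from two donors, dosed daily for 2 days, 0.2% DMSO vehicle, several concentrations. ABCG2 mRNA at 48 h by qNPA chemiluminescence, gain fitted versus DMSO; cytotoxicity flagged by morphology.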

[3] = read-out: xenobiotic metabolism (CYP1A1), CYP1A1 (gene 1543); experiment: CLD_CYP1A1_48hr: CellzDirect (CLD) Gene Expression Assay for xenobiotic metabolism (CYP1A1) at 48 hours (AID 2283705)
How it was run: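 Primary human hepatocytes from two donors dosed daily for two days at multiple concentrations, 0.2% DMSO vehicle; CYP1A1 mRNA induction at 48 h by qNPA chemiluminescence. Cytotoxicity noted by phase-contrast morphology.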

[4] = read-out: organic anion transporter (SLCO1B1), SLCO1B1 (gene 10599); experiment: CLD_SLCO1B1_48hr: CellzDirect (CLD) Gene Expression Assay for organic anion transporter (SLCO1B1) at 48 hours (AID 2283707)
How it was run: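 Primary human hepatocytes from two donor preparations dosed daily for two days with multiple concentrations, 0.2% DMSO vehicle. SLCO1B1 mRNA at 48 h by quantitative nuclease protection assay, chemiluminescence; gain-of-signal fitted versus DMSO.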

[5] = read-out: alkyl and aryl transferase (GSTA2), GSTA2 (gene 2939); experiment: CLD_GSTA2_48hr: CellzDirect (CLD) Gene Expression Assay for alkyl and aryl transferase (GSTA2) at 48 hours (AID 2283708);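 further: active means mRNA induction above DMSO vehicle baseline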
How it was run: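 Primary human hepatocytes dosed daily for two days (0.2% DMSO vehicle), harvested at 48 h. GSTA2 mRNA induction measured by quantitative nuclease protection assay with chemiluminescent imaging, fitted for gain of signal relative to DMSO.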

[6] = read-out: glucuronosyltransferase (UGT1A1), UGT1A1 (gene 54658); experiment: CLD_UGT1A1_48hr: CellzDirect (CLD) Gene Expression Assay for glucuronosyltransferase (UGT1A1) at 48 hours (AID 2283709);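 further: actives increase expression relative to DMSO so potency refers to induction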
How it was run: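 Human primary hepatocytes dosed daily for two days (0.2% DMSO vehicle), harvested at 48 h. UGT1A1 mRNA induction measured by quantitative nuclease protection assay with chemiluminescence; gain of signal versus DMSO; cytotoxicity flagged from morphology.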

[7] = read-out: HMG-CoA synthase (HMGCS2), HMGCS2 (gene 3158); experiment: CLD_HMGCS2_48hr: CellzDirect (CLD) Gene Expression Assay for HMG-CoA synthase (HMGCS2) at 48 hours (AID 2283711)
How it was run: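 Primary human hepatocytes from two donors dosed daily for two days, 0.2% DMSO vehicle. HMGCS2 mRNA measured 48 h after dosing by quantitative nuclease protection assay with chemiluminescent read-out; induction fitted relative to DMSO, cytotoxicity flagged by microscopy.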

[8] = STM_H9_OrnithineISnorm_perc: Stemina devTOX quickPredict H9 human embryonic stem cell (hESC)-based Assay for Ornithine (ORN) Metabolite Biomarker, Normalized (AID 2283712; active means hit-call score of the fitted dose curve at least 0.9, where 1 is the maximum; inactive means score below 0.9;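 further: ornithine released into spent medium during last day measured by mass spectrometry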)
How it was run: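 Cells: undifferentiated H9 hESC. Dosing: 72 h, media replaced every 24 h. Sample: final 24-h conditioned media, 40% acetonitrile. Read: UPLC-HRMS ornithine area vs 13C standard, % DMSO control.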

[9] = STM_H9_CystineISnorm_perc: Stemina devTOX quickPredict H9 human embryonic stem cell (hESC)-based Assay for Cystine (CYSS) Metabolite Biomarker, Normalized (AID 2283713; active means hit-call score of the fitted dose curve at least 0.9, where 1 is the maximum; inactive means score below 0.9)
How it was run: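 Secreted cystine was measured by UPLC-HRMS in H9 hESC medium after 72h compound exposure with 24-hourly replenishment. Values are standard-normalized areas relative to 0.1% DMSO.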

[10] = read-out: xenobiotic metabolism (CYP1A2), CYP1A2 (gene 1544); experiment: CLD_CYP1A2_48hr: CellzDirect (CLD) Gene Expression Assay for xenobiotic metabolism (CYP1A2) at 48 hours (AID 2283703)
How it was run: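 Primary human hepatocytes from two donor preparations were dosed daily for two days at multiple concentrations in 0.2% DMSO vehicle. CYP1A2 mRNA was measured at 48 hours by chemiluminescent quantitative nuclease protection assay, with gain of signal fitted versus DMSO and cytotoxicity annotated from morphology.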

Measured: AC50

Sequence of Broad substrate specificity ATP-binding cassette transporter ABCG2 (Homo sapiens) (Q9UNQ0 whole entry, looked up): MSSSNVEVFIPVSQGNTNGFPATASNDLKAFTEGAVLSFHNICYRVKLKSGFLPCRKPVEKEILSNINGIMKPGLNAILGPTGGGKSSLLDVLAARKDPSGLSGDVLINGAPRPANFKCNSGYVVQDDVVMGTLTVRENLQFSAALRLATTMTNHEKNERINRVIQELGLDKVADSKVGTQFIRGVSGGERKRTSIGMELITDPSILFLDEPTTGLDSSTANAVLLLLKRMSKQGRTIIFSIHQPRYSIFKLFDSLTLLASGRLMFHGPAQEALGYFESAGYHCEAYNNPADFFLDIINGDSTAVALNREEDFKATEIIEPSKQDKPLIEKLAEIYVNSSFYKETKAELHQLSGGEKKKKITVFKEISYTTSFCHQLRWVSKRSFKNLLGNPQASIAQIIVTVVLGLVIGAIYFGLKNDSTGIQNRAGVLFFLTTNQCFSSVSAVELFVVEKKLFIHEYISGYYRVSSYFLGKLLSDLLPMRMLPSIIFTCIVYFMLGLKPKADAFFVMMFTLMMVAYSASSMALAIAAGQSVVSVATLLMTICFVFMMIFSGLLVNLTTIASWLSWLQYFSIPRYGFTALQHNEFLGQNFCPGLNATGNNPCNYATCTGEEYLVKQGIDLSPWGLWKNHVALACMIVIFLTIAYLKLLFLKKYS

CCS(=O)(=O)c1cccnc1S(=O)(=O)NC(=O)Nc1nc(OC)cc(OC)n1
active: [3] 2.37 µM
inactive: [1] | [2] | [4] | [5] | [6]

O=S(=O)(O)C(F)(F)C(F)(F)C(F)(F)C(F)(F)C(F)(F)C(F)(F)C(F)(F)C(F)(F)F
inactive: [1] | [3] | [4] | [7] | [8] | [9]

CNC(=O)Oc1cccc(N=CN(C)C)c1
inactive: [1] | [3] | [5]

O=C(O)C(F)(F)C(F)(F)C(F)(F)C(F)(F)C(F)(F)C(F)(F)C(F)(F)F
active: [3] 0.0776 µM | [7] 35.5 µM
not listed: [6] | [10]
inactive: all other assays above

N#Cc1c(Cl)c(Cl)c(Cl)c(C#N)c1Cl
inactive: [1] | [10] | [2] | [3] | [5]

CCOCN(C(=O)CCl)c1c(C)cccc1CC
inactive: [1] | [2] | [8] | [9]
active: [3] 1.85 µM | [5] 20 µM

CC(C)OC(=O)Nc1cccc(Cl)c1
active: [3] 5.09 µM | [6] 12.8 µM | [9] 11.1 µM
inactive: [1] | [4] | [5] | [8]

CNC(=O)CSP(=S)(OC)OC
inactive: [1] | [2] | [7]

O=C(O)CCCOc1ccc(Cl)cc1Cl
inactive: [1] | [10] | [2] | [3] | [7]

CCN(CC)C(=O)SCc1ccc(Cl)cc1
inactive: [1] | [3] | [5]

CC1(c2ccc(Oc3ccccc3)cc2)OC(=O)N(Nc2ccccc2)C1=O (stereo unspecified)
inactive: [1] | [2] | [5] | [7]
active: [3] 3.38 µM | [8] 4.54 µM | [9] 2.42 µM

CC(C)N(C(=O)COc1nnc(C(F)(F)F)s1)c1ccc(F)cc1
inactive: [1] | [2] | [5] | [6]
active: [3] 14.2 µM

O=[N+]([O-])c1c(Cl)c(Cl)c(Cl)c(Cl)c1Cl
inactive: [1] | [2] | [4] | [5]
active: [3] 3.97 µM

CNC(=O)/C=C(\C)OP(=O)(OC)OC
inactive: [1] | [2] | [3] | [4] | [5] | [7]

CC[C@H](C)[C@H]1O[C@]2(C=C[C@@H]1C)C[C@@H]1C[C@@H](C/C=C(\C)[C@@H](O[C@H]3C[C@H](OC)[C@@H](O[C@H]4C[C@H](OC)[C@@H](O)[C@H](C)O4)[C@H](C)O3)[C@@H](C)/C=C/C=C3\CO[C@@H]4[C@H](O)C(C)=C[C@@H](C(=O)O1)[C@]34O)O2 (tested in a mixture with another compound)
active: [2] 3.14 µM
inactive: [1] | [3] | [5]

O=[N+]([O-])/N=C1\NCCN1Cc1ccc(Cl)nc1
inactive: [1] | [3] | [5]

Cc1cc(C)nc(NC(=O)NS(=O)(=O)c2ccccc2C(=O)OC2COC2)n1
inactive: [1] | [2] | [7]

N#CN
inactive: [1] | [2] | [3] | [5]

CCC(C)(NC(=O)c1cc(Cl)c(C)c(Cl)c1)C(=O)CCl (stereo unspecified)
inactive: [1] | [5]
active: [3] 3.97 µM | [8] 19.6 µM | [9] 23.9 µM

CNC(=O)Oc1ccccc1OC(C)C
inactive: [1] | [3]

O=C1c2ccccc2C(=O)N1SC(Cl)(Cl)Cl
inactive: [1] | [2] | [4] | [5]

O=C(NC(=O)c1c(F)cccc1F)Nc1ccc(OC(F)(F)C(F)OC(F)(F)F)c(Cl)c1 (stereo unspecified)
inactive: [1] | [2] | [4] | [7] | [8] | [9]

COC(=O)c1ccccc1S(=O)(=O)NC(=O)Nc1nc(C)nc(OC)n1
inactive: [1] | [2] | [5] | [6]

Oc1cc(Cl)ccc1Oc1ccc(Cl)cc1Cl
active: [7] 0.0058 µM | [8] 86.3 µM | [9] 81.2 µM
not listed: [6] | [10]
inactive: all other assays above

COP(=O)(OC)OC=C(Cl)Cl
inactive: [1] | [2] | [3] | [4] | [5] | [6]

O=C(O)COc1ccc(Cl)cc1Cl
inactive: [1] | [2] | [3] | [4] | [7]

Cc1[nH]c(=O)n(C(C)(C)C)c(=O)c1Cl
inactive: [1]

OCCOc1ccccc1
inactive: [1]
